The supplement of paper PMC11732987, “Enantioselective OTUD7B fragment discovery through chemoproteomics screening and high-throughput optimisation” (Communications Chemistry, 2025)

Experiments:
Test in all cases: log2 ratio of Biotin-Ahx-Ub-VS probe labelling (fragment/DMSO); higher = less target engagement (more negative = stronger competition), active = hit call of the paper (q ≤ 0.05, log2 ratio ≤ -1)
Conditions in all cases: compound concentration: 200 uM; treatment time: 3 h
[1] = target: T1, USP42 (UniProt Q9H9J4)
T1 sequence (whole entry): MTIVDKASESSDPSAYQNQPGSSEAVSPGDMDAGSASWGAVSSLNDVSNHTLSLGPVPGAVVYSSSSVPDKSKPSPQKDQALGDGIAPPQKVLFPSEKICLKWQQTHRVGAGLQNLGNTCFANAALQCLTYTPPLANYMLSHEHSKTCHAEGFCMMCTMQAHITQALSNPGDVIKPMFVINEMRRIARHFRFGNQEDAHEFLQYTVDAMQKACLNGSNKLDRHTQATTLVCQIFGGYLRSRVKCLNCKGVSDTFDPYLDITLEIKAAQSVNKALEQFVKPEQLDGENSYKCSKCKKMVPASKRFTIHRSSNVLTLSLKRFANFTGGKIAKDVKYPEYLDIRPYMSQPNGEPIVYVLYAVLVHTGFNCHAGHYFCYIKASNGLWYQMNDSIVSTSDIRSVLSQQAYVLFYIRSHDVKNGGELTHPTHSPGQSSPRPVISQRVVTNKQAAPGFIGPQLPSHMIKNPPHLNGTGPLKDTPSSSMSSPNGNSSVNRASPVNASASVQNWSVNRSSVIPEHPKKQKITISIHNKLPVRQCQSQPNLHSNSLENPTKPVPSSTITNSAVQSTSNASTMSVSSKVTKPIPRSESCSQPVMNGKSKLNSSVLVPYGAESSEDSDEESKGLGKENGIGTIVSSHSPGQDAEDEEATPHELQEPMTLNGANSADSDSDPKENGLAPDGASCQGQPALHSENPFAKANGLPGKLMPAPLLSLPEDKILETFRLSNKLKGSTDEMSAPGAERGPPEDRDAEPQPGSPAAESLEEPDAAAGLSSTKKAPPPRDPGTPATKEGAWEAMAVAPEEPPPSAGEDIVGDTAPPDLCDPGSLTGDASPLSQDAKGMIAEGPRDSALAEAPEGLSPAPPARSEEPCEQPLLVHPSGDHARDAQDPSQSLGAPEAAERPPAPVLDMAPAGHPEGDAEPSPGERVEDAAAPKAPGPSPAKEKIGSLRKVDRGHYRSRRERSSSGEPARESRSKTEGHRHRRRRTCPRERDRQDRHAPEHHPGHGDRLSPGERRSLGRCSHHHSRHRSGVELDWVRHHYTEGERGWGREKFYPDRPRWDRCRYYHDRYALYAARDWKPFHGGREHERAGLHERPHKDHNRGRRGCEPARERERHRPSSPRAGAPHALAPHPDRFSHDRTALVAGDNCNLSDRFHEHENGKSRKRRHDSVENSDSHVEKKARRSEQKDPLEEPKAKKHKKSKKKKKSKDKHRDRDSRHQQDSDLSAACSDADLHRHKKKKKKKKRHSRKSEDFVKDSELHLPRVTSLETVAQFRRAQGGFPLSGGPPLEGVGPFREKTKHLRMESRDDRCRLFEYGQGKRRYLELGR
Summary of the method: (§1)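 Labelled DUBs from HEK293T lysate were NeutrAvidin-enriched, digested with LysC and trypsin, and run by diaPASEF LC-MS/MS. Before that, each 495 µg sample in Tris/CHAPS/IGEPAL buffer with protease inhibitors was treated in triplicate with fragment at 200 µM or vehicle for 3 h, then with Biotin-Ahx-Ub-VS at 0.5 µM final for 1 h. Values are average log2 ratios of fragment over vehicle by unpaired t-test, based on global-median-normalised Spectronaut label-free quantities from proteins with ≥2 unique peptides.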

[2] = target: USP46 (UniProt P62068)
Chain of USP46 (P62068 whole entry): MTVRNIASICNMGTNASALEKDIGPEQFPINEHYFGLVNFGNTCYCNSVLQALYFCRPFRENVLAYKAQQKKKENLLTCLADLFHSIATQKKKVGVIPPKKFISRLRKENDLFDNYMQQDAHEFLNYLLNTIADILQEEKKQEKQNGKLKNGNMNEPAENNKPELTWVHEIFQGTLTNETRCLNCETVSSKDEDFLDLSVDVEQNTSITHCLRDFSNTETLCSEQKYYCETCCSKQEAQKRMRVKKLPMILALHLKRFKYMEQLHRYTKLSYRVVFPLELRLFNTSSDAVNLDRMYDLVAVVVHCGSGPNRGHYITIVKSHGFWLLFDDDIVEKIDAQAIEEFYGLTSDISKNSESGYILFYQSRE
Summary of the method: as §1

[3] = target: T2, USP47 (UniProt Q96K76)
T2 sequence (whole entry): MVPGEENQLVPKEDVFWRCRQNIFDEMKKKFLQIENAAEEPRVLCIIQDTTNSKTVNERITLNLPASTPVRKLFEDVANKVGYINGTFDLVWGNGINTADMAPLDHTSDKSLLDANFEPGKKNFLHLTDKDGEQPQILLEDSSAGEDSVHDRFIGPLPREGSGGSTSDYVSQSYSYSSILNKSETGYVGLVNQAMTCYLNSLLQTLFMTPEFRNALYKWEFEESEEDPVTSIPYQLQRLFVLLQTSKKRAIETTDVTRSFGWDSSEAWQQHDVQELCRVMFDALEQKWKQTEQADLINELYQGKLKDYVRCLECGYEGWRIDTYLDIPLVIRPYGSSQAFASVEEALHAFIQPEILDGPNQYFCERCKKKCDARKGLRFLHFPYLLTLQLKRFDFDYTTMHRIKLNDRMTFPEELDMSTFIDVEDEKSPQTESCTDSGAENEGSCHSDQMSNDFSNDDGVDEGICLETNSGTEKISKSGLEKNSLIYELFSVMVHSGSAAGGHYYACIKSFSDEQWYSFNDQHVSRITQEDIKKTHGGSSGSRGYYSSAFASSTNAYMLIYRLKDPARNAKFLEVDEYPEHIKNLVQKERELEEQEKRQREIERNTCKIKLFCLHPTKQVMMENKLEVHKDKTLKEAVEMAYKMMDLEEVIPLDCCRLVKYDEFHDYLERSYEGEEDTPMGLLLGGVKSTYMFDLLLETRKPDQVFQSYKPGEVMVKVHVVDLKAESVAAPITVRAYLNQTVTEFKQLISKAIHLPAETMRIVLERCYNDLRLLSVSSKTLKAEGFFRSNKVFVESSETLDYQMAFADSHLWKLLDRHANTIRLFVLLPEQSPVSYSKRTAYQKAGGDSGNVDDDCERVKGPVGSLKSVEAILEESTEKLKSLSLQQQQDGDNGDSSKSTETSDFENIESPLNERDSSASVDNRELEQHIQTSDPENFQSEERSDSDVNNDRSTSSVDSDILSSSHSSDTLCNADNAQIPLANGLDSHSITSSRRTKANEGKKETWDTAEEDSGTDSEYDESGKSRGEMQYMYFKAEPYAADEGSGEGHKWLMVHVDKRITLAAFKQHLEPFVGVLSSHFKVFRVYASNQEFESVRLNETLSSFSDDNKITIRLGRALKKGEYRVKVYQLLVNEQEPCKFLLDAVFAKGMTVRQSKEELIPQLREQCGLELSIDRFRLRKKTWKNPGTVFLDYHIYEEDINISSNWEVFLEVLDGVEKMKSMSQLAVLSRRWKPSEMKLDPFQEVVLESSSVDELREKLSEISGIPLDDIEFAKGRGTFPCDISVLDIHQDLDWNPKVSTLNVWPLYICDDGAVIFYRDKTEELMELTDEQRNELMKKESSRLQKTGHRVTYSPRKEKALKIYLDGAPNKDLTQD
Summary of the method: as §1

[4] = target: T3, USP48 (UniProt Q86UV5)
T3 sequence (whole entry): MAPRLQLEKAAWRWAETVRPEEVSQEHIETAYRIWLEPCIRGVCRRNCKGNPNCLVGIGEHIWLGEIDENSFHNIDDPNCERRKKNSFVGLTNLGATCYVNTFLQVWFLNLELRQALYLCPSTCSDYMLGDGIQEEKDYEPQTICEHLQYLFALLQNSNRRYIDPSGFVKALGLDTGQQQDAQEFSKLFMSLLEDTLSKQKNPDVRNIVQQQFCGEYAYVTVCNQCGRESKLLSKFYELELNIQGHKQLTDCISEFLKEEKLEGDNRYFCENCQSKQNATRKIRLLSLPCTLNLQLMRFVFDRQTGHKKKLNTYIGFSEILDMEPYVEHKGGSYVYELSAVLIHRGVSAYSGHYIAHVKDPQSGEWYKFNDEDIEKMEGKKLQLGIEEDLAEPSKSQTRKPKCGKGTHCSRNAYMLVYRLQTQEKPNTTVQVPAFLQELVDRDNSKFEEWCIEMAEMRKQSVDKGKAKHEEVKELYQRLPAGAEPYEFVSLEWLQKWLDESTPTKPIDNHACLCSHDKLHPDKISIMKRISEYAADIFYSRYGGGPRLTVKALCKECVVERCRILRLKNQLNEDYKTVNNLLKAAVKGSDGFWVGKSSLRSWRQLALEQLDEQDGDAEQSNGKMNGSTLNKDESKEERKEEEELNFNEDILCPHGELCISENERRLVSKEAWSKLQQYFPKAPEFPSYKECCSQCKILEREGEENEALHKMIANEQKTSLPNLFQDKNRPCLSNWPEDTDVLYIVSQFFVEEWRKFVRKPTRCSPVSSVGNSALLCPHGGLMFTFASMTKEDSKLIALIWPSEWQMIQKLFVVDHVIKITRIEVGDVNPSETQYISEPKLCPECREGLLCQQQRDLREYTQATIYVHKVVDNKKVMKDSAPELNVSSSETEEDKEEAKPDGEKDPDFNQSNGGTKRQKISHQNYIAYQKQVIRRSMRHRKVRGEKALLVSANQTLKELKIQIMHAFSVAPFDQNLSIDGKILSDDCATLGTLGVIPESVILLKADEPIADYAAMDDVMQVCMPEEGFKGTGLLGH
Summary of the method: as §1

[5] = target: T4, USP5 (UniProt P45974)
T4 sequence (whole entry): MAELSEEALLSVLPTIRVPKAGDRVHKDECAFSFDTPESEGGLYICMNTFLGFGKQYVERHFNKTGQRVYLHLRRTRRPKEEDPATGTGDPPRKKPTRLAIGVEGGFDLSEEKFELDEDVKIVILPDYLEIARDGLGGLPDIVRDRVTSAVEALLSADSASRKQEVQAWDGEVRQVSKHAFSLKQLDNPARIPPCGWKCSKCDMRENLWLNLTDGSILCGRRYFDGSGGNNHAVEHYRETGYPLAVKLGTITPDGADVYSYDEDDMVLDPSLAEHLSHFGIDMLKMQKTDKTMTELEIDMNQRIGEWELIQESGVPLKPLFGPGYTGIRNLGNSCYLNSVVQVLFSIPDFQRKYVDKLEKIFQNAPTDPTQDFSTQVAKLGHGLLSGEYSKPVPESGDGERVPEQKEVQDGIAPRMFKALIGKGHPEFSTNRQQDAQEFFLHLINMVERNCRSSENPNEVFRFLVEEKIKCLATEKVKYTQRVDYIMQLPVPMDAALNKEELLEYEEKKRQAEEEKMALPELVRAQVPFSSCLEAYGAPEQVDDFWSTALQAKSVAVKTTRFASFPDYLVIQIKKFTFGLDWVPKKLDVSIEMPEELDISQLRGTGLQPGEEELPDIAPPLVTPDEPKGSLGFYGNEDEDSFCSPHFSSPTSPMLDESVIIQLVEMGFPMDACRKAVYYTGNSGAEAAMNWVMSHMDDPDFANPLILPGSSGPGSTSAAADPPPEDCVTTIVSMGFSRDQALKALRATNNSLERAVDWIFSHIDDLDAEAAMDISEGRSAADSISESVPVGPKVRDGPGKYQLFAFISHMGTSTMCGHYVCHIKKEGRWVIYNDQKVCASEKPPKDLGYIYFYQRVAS
Summary of the method: as §1

[6] = target: USP54 (UniProt Q70EL1)
Chain of USP54 (Q70EL1 whole entry): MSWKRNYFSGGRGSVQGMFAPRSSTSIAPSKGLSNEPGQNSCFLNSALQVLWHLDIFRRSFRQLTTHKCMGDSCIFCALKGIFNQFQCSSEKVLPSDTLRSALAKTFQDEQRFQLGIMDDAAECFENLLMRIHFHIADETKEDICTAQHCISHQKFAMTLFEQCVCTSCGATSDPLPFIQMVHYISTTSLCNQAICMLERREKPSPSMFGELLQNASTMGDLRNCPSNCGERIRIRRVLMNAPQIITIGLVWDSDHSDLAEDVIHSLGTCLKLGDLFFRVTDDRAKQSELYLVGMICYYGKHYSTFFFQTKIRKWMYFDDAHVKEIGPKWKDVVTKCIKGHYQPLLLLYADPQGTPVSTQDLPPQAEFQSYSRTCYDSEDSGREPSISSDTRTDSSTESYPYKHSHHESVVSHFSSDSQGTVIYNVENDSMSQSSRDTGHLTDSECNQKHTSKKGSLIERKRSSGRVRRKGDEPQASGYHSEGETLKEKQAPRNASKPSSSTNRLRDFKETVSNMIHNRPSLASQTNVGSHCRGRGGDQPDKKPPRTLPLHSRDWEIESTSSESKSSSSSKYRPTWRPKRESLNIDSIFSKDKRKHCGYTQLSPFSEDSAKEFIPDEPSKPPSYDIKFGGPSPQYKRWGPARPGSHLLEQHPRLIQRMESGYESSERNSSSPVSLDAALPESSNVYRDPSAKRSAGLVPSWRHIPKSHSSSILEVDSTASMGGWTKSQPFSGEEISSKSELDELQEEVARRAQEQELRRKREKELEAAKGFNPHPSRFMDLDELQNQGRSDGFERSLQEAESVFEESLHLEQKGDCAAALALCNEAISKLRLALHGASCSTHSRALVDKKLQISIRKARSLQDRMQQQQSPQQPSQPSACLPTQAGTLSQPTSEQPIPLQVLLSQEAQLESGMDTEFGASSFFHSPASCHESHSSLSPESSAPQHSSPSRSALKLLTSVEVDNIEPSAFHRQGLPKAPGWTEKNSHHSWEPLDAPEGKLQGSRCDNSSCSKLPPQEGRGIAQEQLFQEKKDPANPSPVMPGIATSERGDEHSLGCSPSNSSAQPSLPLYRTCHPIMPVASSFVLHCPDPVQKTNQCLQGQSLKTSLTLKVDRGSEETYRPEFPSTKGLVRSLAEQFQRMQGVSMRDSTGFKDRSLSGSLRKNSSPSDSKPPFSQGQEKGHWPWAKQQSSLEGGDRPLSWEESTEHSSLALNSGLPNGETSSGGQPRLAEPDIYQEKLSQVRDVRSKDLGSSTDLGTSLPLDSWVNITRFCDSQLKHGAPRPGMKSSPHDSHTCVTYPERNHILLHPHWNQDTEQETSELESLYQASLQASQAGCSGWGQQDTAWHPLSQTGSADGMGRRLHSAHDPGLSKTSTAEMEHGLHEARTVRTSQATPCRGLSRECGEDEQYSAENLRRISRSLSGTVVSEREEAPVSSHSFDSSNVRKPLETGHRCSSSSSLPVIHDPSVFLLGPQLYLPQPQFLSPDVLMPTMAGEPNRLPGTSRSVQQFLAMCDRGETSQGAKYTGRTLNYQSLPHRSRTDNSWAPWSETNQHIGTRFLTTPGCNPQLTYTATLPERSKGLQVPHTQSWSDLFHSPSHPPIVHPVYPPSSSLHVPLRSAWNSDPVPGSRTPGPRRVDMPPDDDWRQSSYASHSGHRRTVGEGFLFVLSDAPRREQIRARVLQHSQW
Summary of the method: as §1

[7] = target: USP7 (UniProt Q93009)
Chain of USP7 (Q93009 whole entry, looked up): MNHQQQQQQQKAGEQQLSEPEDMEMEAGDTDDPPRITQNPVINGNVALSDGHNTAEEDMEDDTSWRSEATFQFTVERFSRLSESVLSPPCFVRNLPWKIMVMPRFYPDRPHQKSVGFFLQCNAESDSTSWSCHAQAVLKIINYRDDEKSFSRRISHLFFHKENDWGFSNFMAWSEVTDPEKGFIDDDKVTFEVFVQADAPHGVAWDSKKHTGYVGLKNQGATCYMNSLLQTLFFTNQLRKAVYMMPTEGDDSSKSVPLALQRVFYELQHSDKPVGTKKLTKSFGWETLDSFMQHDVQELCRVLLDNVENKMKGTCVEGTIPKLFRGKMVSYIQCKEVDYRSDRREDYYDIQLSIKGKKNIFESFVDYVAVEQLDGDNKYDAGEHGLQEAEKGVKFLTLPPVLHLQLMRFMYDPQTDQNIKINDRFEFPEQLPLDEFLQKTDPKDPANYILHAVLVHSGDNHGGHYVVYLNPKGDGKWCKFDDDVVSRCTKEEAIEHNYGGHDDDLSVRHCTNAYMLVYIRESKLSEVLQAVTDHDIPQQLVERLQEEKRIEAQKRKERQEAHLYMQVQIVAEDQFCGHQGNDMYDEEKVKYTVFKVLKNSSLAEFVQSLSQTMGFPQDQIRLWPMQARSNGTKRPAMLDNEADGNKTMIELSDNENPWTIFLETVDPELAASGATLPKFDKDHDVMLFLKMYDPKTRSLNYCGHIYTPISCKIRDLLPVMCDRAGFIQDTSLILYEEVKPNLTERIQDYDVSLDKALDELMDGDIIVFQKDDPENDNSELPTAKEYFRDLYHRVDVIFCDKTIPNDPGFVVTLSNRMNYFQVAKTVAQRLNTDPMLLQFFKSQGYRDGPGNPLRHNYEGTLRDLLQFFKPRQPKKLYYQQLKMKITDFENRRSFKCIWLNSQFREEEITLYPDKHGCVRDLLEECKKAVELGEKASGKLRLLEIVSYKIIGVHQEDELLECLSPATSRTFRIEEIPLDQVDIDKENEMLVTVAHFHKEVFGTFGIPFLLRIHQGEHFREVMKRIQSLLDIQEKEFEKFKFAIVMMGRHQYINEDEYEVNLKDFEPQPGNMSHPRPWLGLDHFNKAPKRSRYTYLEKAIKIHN
Summary of the method: as §1

[8] = target: T5, USP8 (UniProt P40818)
T5 sequence (whole entry): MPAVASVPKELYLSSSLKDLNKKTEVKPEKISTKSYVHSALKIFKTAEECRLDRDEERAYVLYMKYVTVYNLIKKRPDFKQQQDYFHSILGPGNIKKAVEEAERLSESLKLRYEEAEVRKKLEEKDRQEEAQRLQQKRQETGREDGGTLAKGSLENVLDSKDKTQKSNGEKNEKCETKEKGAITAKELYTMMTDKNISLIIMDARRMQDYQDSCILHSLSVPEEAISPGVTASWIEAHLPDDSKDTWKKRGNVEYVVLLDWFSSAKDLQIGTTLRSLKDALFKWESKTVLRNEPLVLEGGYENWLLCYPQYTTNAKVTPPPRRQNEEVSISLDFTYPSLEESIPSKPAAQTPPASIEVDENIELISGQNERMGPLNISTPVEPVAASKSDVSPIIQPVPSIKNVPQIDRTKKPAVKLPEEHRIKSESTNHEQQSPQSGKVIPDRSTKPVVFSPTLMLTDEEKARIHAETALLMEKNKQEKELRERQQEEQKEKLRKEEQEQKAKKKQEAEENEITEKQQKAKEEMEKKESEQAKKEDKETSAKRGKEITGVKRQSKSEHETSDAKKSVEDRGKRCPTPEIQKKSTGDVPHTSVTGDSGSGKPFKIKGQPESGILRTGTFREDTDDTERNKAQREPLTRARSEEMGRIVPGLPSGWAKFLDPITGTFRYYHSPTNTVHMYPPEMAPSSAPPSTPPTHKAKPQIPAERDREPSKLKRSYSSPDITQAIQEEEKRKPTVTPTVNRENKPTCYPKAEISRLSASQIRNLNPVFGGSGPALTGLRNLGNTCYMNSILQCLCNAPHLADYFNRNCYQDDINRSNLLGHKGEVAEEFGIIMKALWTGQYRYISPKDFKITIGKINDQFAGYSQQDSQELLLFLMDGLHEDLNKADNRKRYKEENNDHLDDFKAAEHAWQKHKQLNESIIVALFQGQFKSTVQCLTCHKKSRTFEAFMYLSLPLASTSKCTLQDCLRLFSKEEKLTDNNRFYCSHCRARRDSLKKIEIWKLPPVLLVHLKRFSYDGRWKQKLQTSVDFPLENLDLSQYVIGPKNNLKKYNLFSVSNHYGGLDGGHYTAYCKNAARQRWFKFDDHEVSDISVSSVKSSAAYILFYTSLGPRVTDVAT
Summary of the method: as §1

Measured: log2 ratio of Biotin-Ahx-Ub-VS probe labelling

CCCn1nccc1NC(=O)CCl
inactive: [1] 0.302 | [2] -0.137 | [3] -0.323 | [4] -0.124 | [5] -0.757 | [6] 0.705 | [7] -0.254 | [8] -0.318
